# PubChem BioAssay AID651640 (Broad Institute, 2012)
# Where “and” joins values, the source holds several entries; their conditions need not be identical. Identical values can stand only once. Screen size: about 350,000 compounds; about 6,000 (1.7%) were called active. Not shown: some 5% with an inconclusive outcome. No stated cut-off is given here; in the data, active means CPE inhibition above about 20% (passing the limit was not always enough); inconclusive means no clear call, values can overlap the other calls; tested in BHK-21 cells. For the sample, actives were picked, then their nearest neighbours and some compounds at random.
# Assay: inhibitors of DENV2 cytopathic effect, primary screen, cell-based, plate reader, single concentration (AID 651640);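 further: 0% = median of neutral control wells and 100% = median of positive control wells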
# Settings: DENV2-infected cells, cytopathic effect rescue, at 9.99 µM, active compounds read high
row,SMILES,CPE inhibition
1,CCNC(=O)[C@H]1[C@H](CO)[C@H]2Cn3c(cccc3=O)[C@H]2N1C(=O)C1CCCC1,3.43% (inactive)
2,CC(C)(C)OC(=O)C[C@@H]1C/C=C\C[C@H](CC(=O)N[C@@H](CO)Cc2ccccc2)C(=O)N[C@H](Cc2ccccc2)COC1=O,21.2% (active)
3,CN1c2ccc(-c3cccc(C#N)c3)cc2[C@@H]2[C@@H](CCN2C(=O)NC2CCCCC2)[C@@H]1CO,-19.7% (inactive)
4,CCCNC(=O)N1[C@H](CO)[C@H](c2ccccc2)[C@H]1CNC(=O)C1CCCCC1,-12% (inactive)
5,C[C@H]1CN([C@@H](C)CO)C(=O)c2cc(-c3ccccc3F)cnc2O[C@@H]1CN(C)C,-7.94% (inactive)
6,C[C@H](O)C#Cc1ccc2c(c1)O[C@H](CN(C)Cc1cccnc1)[C@H](C)CN([C@H](C)CO)S2(=O)=O,9.35% (inactive)
7,O=C(C[C@H]1CC[C@H]2[C@@H](COC[C@@H](O)CN2Cc2nccs2)O1)NCc1ccccc1Cl,-3.47% (inactive)
8,CS(=O)(=O)N1[C@H](C#N)[C@H](c2ccc(C#CC3CC3)cc2)[C@H]1CO,4.72% (inactive)
9,CCc1cnc(N2[C@H](C#N)[C@H](c3ccccc3-c3ccccc3C)[C@H]2CO)s1,6.09% (inactive)
10,C[C@H](CO)N1C[C@H](C)[C@H](CN(C)S(=O)(=O)c2ccccc2)Oc2c(NC(=O)Nc3ccccc3)cccc2C1=O,-3.55% (inactive)
11,C/C=C/c1ccc([C@@H]2[C@H](CO)N(CC3CCOCC3)C23CN(S(=O)(=O)CC)C3)cc1,73.3% (active)
12,COc1ccc(CCNC(=S)N2CCN(S(=O)(=O)c3ccc(Cl)cc3)CC2)cc1,0.363% (inactive)
13,COc1ccc(CN2[C@H](CO)[C@@H]3c4ccccc4N(C(=O)C4CC4)C[C@@H]32)cc1,26.1% (active)
14,COc1ccc(S(=O)(=O)N(C)C[C@H]2Oc3c(NC(=O)CCCCCC(=O)Nc4ccccc4N)cccc3C(=O)N([C@H](C)CO)C[C@H]2C)cc1,-2.7% (inactive)
15,C[C@H](CO)N1C[C@H](C)[C@@H](CN(C)S(=O)(=O)c2cccs2)OCc2ccccc2-c2ccccc2C1=O,0.48% (inactive)
16,C/C=C/c1ccc(C2[C@H]3CNC[C@@H]2N3C(=O)Nc2ccc(F)cc2)cc1 (stereo partly drawn),0.029% (inactive) and 10.5% (inactive)
17,C[C@@H]1CCCCO[C@H](CN(C)S(=O)(=O)c2cccs2)[C@H](C)CN([C@@H](C)CO)C(=O)c2cc(NS(=O)(=O)c3cccs3)ccc2O1,-8.04% (inactive)
18,CCCC#Cc1ccc([C@H]2[C@@H](CO)N(C(=O)C3CC3)[C@H]2C#N)cc1,39.4% (active)
19,COc1ccc(CN(C)C[C@@H]2Oc3ccc(NC(=O)Nc4cccc5ccccc45)cc3C(=O)N([C@H](C)CO)C[C@H]2C)cc1,1.24% (inactive)
20,[N-]=[N+]=Nc1ccccc1C[C@@]1(C(=O)NCc2ccccc2)N=C(c2ccc(OCCCO)cc2)O[C@@H]1c1ccccc1,33.8% (active)
21,C[C@H](CO)N1C[C@H](C)[C@H](CN(C)Cc2ccncc2)Oc2ccc(N(C)C)cc2C1=O,24.8% (active)

row,SMILES,CPE inhibition
1,C[C@@H]1CN([C@@H](C)CO)C(=O)c2cccc(NS(=O)(=O)c3cccs3)c2O[C@@H]1CN(C)CC1CC1,30.5% (active)
2,C[C@H]1CN([C@@H](C)CO)C(=O)c2cccc(NC(=O)C3CCCCC3)c2O[C@H]1CN(C)C(=O)NC1CCCCC1,1.03% (inactive)
3,Cc1ccc(S(=O)(=O)N2C[C@@H](C)[C@]3(C2)[C@H](O)[C@H](OC(=O)NCc2ccccc2)C[C@H]2C(=O)N(c4ccccc4)C(=O)[C@H]23)cc1,31.2% (active)
4,COC(=O)C1=C(C)N(Cc2cccc(C(F)(F)F)c2)C(=NCc2ccccc2)NC1c1ccccc1C(F)(F)F (stereo not drawn),-6.35% (inactive)
5,CN1c2ccc(-c3ccc(C#N)cc3)cc2[C@@H]2[C@@H](CCN2S(=O)(=O)c2cccc(F)c2)[C@@H]1CO,2.27% (inactive)
6,C[C@@H]1CCCCO[C@@H](CN(C)C(=O)CCCN(C)C)[C@H](C)CN([C@@H](C)CO)C(=O)c2cc(NC(=O)Nc3ccccc3)ccc2O1,-0.42% (inactive)
7,Cc1noc(C)c1NC(=O)N(C)C[C@H]1Oc2ccc(NS(=O)(=O)c3ccc(Cl)cc3)cc2CC(=O)N([C@H](C)CO)C[C@@H]1C,-8.56% (inactive)
8,C[C@@H]1CCCCO[C@@H](CN(C)S(=O)(=O)c2cccs2)[C@@H](C)CN([C@@H](C)CO)C(=O)c2cc(NS(=O)(=O)c3ccc(F)cc3)ccc2O1,-8.5% (inactive)
9,Cc1ccccc1S(=O)(=O)N1[C@@H](C#N)[C@H](c2ccccc2)[C@@H]1CO,8.15% (inactive)
10,O=C(C[C@@H]1CC[C@H](NS(=O)(=O)c2ccc(F)cc2)[C@@H](CO)O1)NCc1ccccc1F,1.66% (inactive)
11,CCCCNc1c(-c2cccc(Sc3ccc(OC)cc3)c2)nc2ccccn12,-17.2% (inactive)
12,O=C(NCc1cc(F)cc(C(F)(F)F)c1)C1CCC(=O)N(C2CCCC2)C1 (stereo not drawn),0.846% (inactive)
13,CCNC(=O)[C@H]1[C@H](CO)[C@H]2Cn3c(cccc3=O)[C@@H]1N2Cc1cc(F)ccc1F,-7.97% (inactive)
14,CN(C)c1ccc2c(c1)[C@H]1C[C@H](CC(=O)O)O[C@H](CO)[C@H]1O2,0.102% (inactive)
15,CC(C)NC(=O)N[C@H]1CC[C@H](CC(=O)NC2Cc3ccccc3C2)O[C@H]1CO,-2.08% (inactive)
16,O=C(OCC(=O)N1CCOCC1)c1ccc(N2CCOCC2)c([N+](=O)[O-])c1,2.84% (inactive)
17,Cc1ccc(S(=O)(=O)Nc2ccc3c(c2)C(=O)N([C@@H](C)CO)C[C@@H](C)[C@H](CN(C)Cc2ccncc2)O3)cc1,35.3% (active)
18,COc1ccc(C#Cc2ccc3c(c2)[C@]2(C(=O)N3)[C@H](c3ccccc3OCCO)N3[C@H](c4ccccc4)[C@H](c4ccccc4)OC(=O)[C@H]3[C@@H]2C(=O)N2CCCCCCC2)cc1,22.3% (active)
19,CC(C)NC(=O)N(C)C[C@H]1Oc2ncc(-c3ccccc3F)cc2C(=O)N([C@@H](C)CO)C[C@@H]1C,-8.68% (inactive)
20,C[C@@H]1CCCCO[C@H](CN(C)C(=O)NC2CCCCC2)[C@H](C)CN([C@@H](C)CO)C(=O)c2cc(NC(=O)Nc3ccc(F)cc3)ccc2O1,3.1% (inactive)
21,CCC(=O)Nc1ccc2c(c1)OC[C@H](C)N(CC1CCOCC1)C[C@@H](C)[C@@H](OC)CN(C)C2=O,-4.88% (inactive)

row,SMILES,CPE inhibition
1,C[C@@H]1CN([C@H](C)CO)C(=O)c2cc(C3=CCCCC3)cnc2O[C@@H]1CN(C)C(=O)c1ccc2c(c1)OCO2,-7.8% (inactive)
2,CCNC(=O)C[C@H]1CC[C@@H]2[C@H](COC[C@H](O)CN2C(=O)Nc2c(C)noc2C)O1,-1.85% (inactive)
3,C[C@@H]1CN([C@@H](C)CO)C(=O)c2cc(C3=CCCC3)cnc2O[C@@H]1CN(C)C(=O)Cc1ccncc1,-2.39% (inactive)
4,CNC[C@@H]1Oc2cc(C#CCC3CCCC3)ccc2S(=O)(=O)N([C@H](C)CO)C[C@H]1C,18.9% (inactive)
5,CCNC(=O)C[C@@H]1CC[C@H]2[C@@H](COc3ccc(NC(=O)Cc4cccs4)cc3C(=O)N2C)O1,-0.188% (inactive)
6,COc1ccc(OC)c(Cc2nnc(CCC(=O)NC3CCCC3)o2)c1,-7.33% (inactive)
7,N#C[C@@H]1[C@@H](c2ccc(-c3ccccc3F)cc2)[C@@H](CO)N1C(=O)c1ccccn1,-0.879% (inactive)
8,CCOC(=O)C1=C(C)N(C[C@@H]2CC[C@@H](Cc3ccc(-c4ccccc4)cc3)O2)C(=O)NC1c1ccc([N+](=O)[O-])cc1 (stereo partly drawn),49.3% (active)
9,COc1ccc2c3c([nH]c2c1)[C@@H](CO)N(C(=O)C1CC1)CC31CCN(Cc2nccs2)CC1,25.2% (active)
10,CN1C(=O)c2cc(NC(=O)c3cnccn3)ccc2OC[C@@H]2O[C@H](CC(=O)O)CC[C@@H]21,0.738% (inactive)
11,Cc1ccc(S(=O)(=O)Nc2ccc3c(c2)C(=O)N([C@@H](C)CO)C[C@@H](C)[C@H](CN(C)Cc2ccc4c(c2)OCO4)OCCCC[C@@H](C)O3)cc1,-8.37% (inactive)
12,C[C@H](CO)N1C[C@H](C)[C@H](CN(C)C)Oc2cc(C#Cc3ccccc3F)ccc2S1(=O)=O,-8.31% (inactive)
13,COCC(=O)N1CCCCN2[C@H](CO)[C@@H](c3ccc(-c4ccc(OC)cc4)cc3)[C@@H]2C1,-7.09% (inactive)
14,Cc1ccc(N2CC(C(=O)N3CCC4(CC3)CC(=O)c3ccccc3O4)CC2=O)cc1C (stereo not drawn),-6.93% (inactive)
15,C[C@@H]1CN([C@H](C)CO)C(=O)c2cccc(NC(=O)Nc3ccccc3)c2O[C@@H]1CN(C)C(=O)NC1CCCCC1,-11% (inactive)
16,O=C(C1CCC1)N1C[C@@H]2N[C@H](C1)C2c1ccc(-c2cncnc2)cc1 (stereo partly drawn),10.6% (inactive)
17,COCC(=O)N[C@@H]1C[C@@H]2O[C@@H](CO)CC[C@@H]2O[C@@H]1CCc1ccc(-c2ccccc2)cc1,14.8% (inactive)
18,CCC(C(=O)NC(C)(C)C)n1c(-c2ccccc2)nc2ccccc21 (stereo not drawn),-20.3% (inactive)
19,Cc1noc(C)c1S(=O)(=O)N(C)C[C@@H]1OCCCC[C@H](C)Oc2ccc(NC(=O)Nc3ccc4c(c3)OCO4)cc2C(=O)N([C@H](C)CO)C[C@@H]1C,-3.84% (inactive)
20,CO[C@H]1CN(C)C(=O)c2cc(NC(=O)c3ccccc3)ccc2OC[C@H](C)NC[C@H]1C,-12.8% (inactive)
21,O=C(N[C@H]1CC[C@H](CCn2cc(-c3ccccc3F)nn2)O[C@@H]1CO)c1ccc2c(c1)OCO2,6.43% (inactive)
